Unmarked numbers belong to inactive results. Inconclusive results are not listed. Entries that show only a call come without a potency. Calls of active or inactive are those of the source. Unless noted, calls follow the shape of the full dose curve.
Key:
[1] = Nuclear factor erythroid 2-related factor 2/antioxidant responsive element (Nrf2/ARE) small molecule agonists: qHTS cell viability counter screen in human keratinocytes (AID 1919968; active = well fitted curve in the direction sought with a large enough effect in the repeat runs; an effect the other way counts as inactive or inconclusive; also: nearly all actives have a fitted effect of over 55% in size; also: potency is read from the fitted curve at half-maximal effect)
Outline: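 Cytotoxicity was multiplexed with the Nrf2/ARE luciferase assay in the same wells. Stably transfected HaCaT keratinocytes were treated with test compounds for 23 h at 37 C. Cell viability was then measured by CellTiter-Fluor fluorescence.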

[2] = Nuclear factor erythroid 2-related factor 2/antioxidant responsive element (Nrf2/ARE) small molecule agonists: luciferase reporter gene qHTS assay in human keratinocytes (AID 1919969); also: nearly all actives have a fitted effect of over 35% in size; also: potency is read from the fitted curve at half-maximal effect
[3] = G protein-coupled receptor (GPCR) small molecule agonists, calcium flux assay: HEK293 wild type cell line counter screen (AID 1920065)
Outline: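 Seed cells, incubate 18 h (37 C, 5% CO2); add calcium dye, 1 h at 37 C; pin-transfer compounds, ATP control or DMSO; read fluorescence 480/540 nm each second for 3 min.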

[4] = p53 small molecule agonists, cell-based qHTS assay with rat liver microsomes: qHTS cell viability counter screen (AID 1963580); also: nearly all actives have a fitted effect of over 45% in size; also: potency is read from the fitted curve at half-maximal effect
Outline: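 Counter screen for cytotoxicity under metabolic activation: rat liver microsomes and NADPH, 0.5 mg/mL final each, added with compounds to p53RE-bla HCT-116 cells; 16 h at 37 C, then ATP luminescence read.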

[5] = target: 5-hydroxytryptamine receptor 2A (Homo sapiens) (UniProt P28223); assay: 5-hydroxytryptamine receptor 2A (HTR2A) small molecule antagonists, cell-based qHTS assay (AID 1963586); also: nearly all actives have a fitted effect of over 45% in size; also: potency is read from the fitted curve at half-maximal effect
Outline: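 CHO cells stably expressing human HTR2A were plated for 18 h at 37 C, then loaded with calcium dye for 1 h. Compounds were preincubated 5 min at room temperature before DOI (4 nM solution) was added. Kinetic fluorescence was read for 3 min.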

[6] = target: 5-hydroxytryptamine receptor 2A (Homo sapiens) (UniProt P28223); assay: 5-hydroxytryptamine receptor 2A (HTR2A) small molecule agonists, cell-based qHTS assay (AID 1963587); also: nearly all actives have a fitted effect of over 30% in size; also: potency is read from the fitted curve at half-maximal effect
Outline: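 HTR2A-CHO cells, plated 18 h at 37 C/5% CO2, dye-loaded 1 h at 37 C; compounds in DMSO added by pin tool (agonist mode). Intracellular calcium flux read as kinetic fluorescence on FDSS over 2 min at 1 s intervals.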

[7] = target: Muscarinic acetylcholine receptor M1 (Homo sapiens) (UniProt P11229); assay: Cholinergic receptor muscarinic 1 (CHRM1) small molecule antagonists, cell-based qHTS assay (AID 1963588); also: nearly all actives have a fitted effect of over 40% in size; also: potency is read from the fitted curve at half-maximal effect
Outline: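 Compounds were tested at 15 concentrations in three independent runs. Dye-loaded CHRM1-CHO cells were exposed 5 min at room temperature before stimulation by acetylcholine added at 50nM. Intracellular calcium was read kinetically on FDSS for 3 min.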

[8] = target: Muscarinic acetylcholine receptor M1 (Homo sapiens) (UniProt P11229); assay: Cholinergic receptor muscarinic 1 (CHRM1) small molecule agonists, cell-based qHTS assay (AID 1963589); also: nearly all actives have a fitted effect of over 35% in size
Outline: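 Cells were plated and incubated 18 h at 37 C/5% CO2, loaded with calcium dye for 1 h at 37 C, then treated with compounds in DMSO. Fluorescence was recorded kinetically at 1 sec intervals.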

[9] = cAMP Responsive Elements (CRE) small molecule agonists, cell-based qHTS assay (AID 1963590)
Outline: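 Cells carrying a CRE-driven beta-lactamase reporter (HEK 293T) are seeded, incubated overnight (18 h), and treated with test compounds for 3 h at 37 C; reporter activity is then detected with a FRET substrate after 2 h at room temperature.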

[10] = cAMP Responsive Elements (CRE) small molecule antagonists, cell-based qHTS assay (AID 1963591; active = well fitted inhibition curve with a large enough effect in the signal ratio in the repeat runs, not every such curve was filed as active; the % refers to the signal ratio; also: potency is read from the fitted curve at half-maximal effect)
Outline: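 Cells (CRE-bla HEK 293T, DMEM with 10% dialyzed FBS and 25 mM HEPES) are seeded and incubated 18 h. Compounds are added with NKH477 agonist at 0.25 uM final for 3 h, then FRET substrate for 2 h.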

[11] = target: Beta-2 adrenergic receptor (Homo sapiens) (UniProt P07550); assay: Adrenergic beta2 receptor (ADRB2) small molecule antagonists, cell-based qHTS assay (AID 1963592); also: series mostly up to about 92 µM; nearly all actives have a fitted effect of over 50% in size
Outline: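 Assay format: CHO-ADRB2 cells, 18-20hr seeding at 37C/5% CO2, then compound plus 1nM isoproterenol agonist mix for 0.5hr RT. Homogeneous time-resolved fluorescence cAMP detection after 1hr, expressed as 665/615 nm ratio.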

[12] = target: Beta-2 adrenergic receptor (Homo sapiens) (UniProt P07550); assay: Adrenergic beta2 receptor (ADRB2) small molecule agonists, cell-based qHTS assay (AID 1963593);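 also: CHO cells stably overexpressing human ADRB2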
Outline: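 CHO cells stably over-expressing ADRB2 were plated overnight at 37C, then dosed with compounds plus a stimulation mix containing 100uM IBMX and 25uM Ro-20-1724 for 0.5hr at room temperature. cAMP was measured by HTRF competition, 1hr.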

[13] = target: D(2) dopamine receptor (Homo sapiens) (UniProt P14416); assay: Dopamine D2 receptor (DRD2) small molecule agonists, cell-based qHTS assay (AID 1963594); also: nearly all actives have a fitted effect of over 35% in size
Outline: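 HEK293 cells stably expressing DRD2 were cultured 24 h at 37 C, then given Ro20-1724 (0.1 mM final) and compounds for 10 min at room temperature. NKH477 (200nM) was then added for 30 min. cAMP was read by HTRF.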

[14] = target: D(2) dopamine receptor (Homo sapiens) (UniProt P14416); assay: Dopamine D2 receptor (DRD2) small molecule antagonists, cell-based qHTS assay (AID 1963595; active = well fitted inhibition curve with a large enough effect in the signal ratio in the repeat runs, with a control signal flat; the % refers to the signal ratio; also: potency is read from the fitted curve at half-maximal effect)
Outline: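 Stable D2 receptor HEK293 line, 24 h after seeding. Compound preincubated 10 min, then quinpirole (12 nM) with forskolin analogue NKH477 (200 nM), 30 min, room temperature. Detection by time-resolved FRET of cAMP.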

[15] = p53 small molecule agonists, cell-based qHTS assay: qHTS cell viability counter screen (AID 1963581); also: nearly all actives have a fitted effect of over 45% in size; also: potency is read from the fitted curve at half-maximal effect
Outline: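 Viability was counter-screened in parallel with the p53 agonist reporter by measuring intracellular ATP luminescence in the same HCT-116 p53RE-bla wells after 16 h compound treatment at 37 C.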

[16] = target: KiSS-1 receptor (Homo sapiens) (UniProt Q969F8); assay: Human kisspeptin (KISS1R) small molecule agonists, calcium flux assay in KISS1R-HEK293 cells (AID 1920064; active = well fitted curve in the direction sought with a large enough effect in the repeat runs; an effect the other way counts as inactive or inconclusive)
Outline: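 Agonist activity is monitored as intracellular calcium rise in engineered HEK293 cells carrying human KISS1R. Cells are dye-loaded for 1 h at 37 C before compound addition, and fluorescence is recorded for 3 min.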

[17] = p53 small molecule agonists, cell-based qHTS assay with human liver microsomes (AID 1963577)
Outline: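 Cells carrying a p53-responsive bla reporter were rested 5 h (37 C, 5% CO2) before compound transfer. Human liver microsomes plus NADPH, 0.5 mg/mL final apiece, supplied metabolism during the 16 h 37 C exposure.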

[18] = p53 small molecule agonists, cell-based qHTS assay with rat liver microsomes (AID 1963578)
Outline: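 Fluorescence from a beta-lactamase reporter under a p53 response element was measured after cells had been incubated 16 h at 37 C with test compound and rat liver microsomes plus NADPH (0.5 mg/mL final each).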

[19] = p53 small molecule agonists, cell-based qHTS assay with human liver microsomes: qHTS cell viability counter screen (AID 1963579); also: nearly all actives have a fitted effect of over 45% in size; also: potency is read from the fitted curve at half-maximal effect
Outline: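 Seed p53RE-bla cells at 4,000 per well; incubate 5 h at 37 C; add compound, human liver microsomes and NADPH; incubate 16 h at 37 C; add CellTiter-Glo; after 30 min at room temperature, read luminescence.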

[20] = p53 small molecule agonists, cell-based qHTS assay (AID 1963582; active = well fitted activation curve with a large enough effect in the signal ratio in the repeat runs, not every such curve was filed as active; the % refers to the signal ratio; also: potency is read from the fitted curve at half-maximal effect)
Outline: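 Cells carrying a p53-responsive bla reporter are treated with test compounds for 16 h at 37 C; beta-lactamase activity is then detected with LiveBLAzer B/G FRET substrate after 2 h at room temperature.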

Beta-2 adrenergic receptor (Homo sapiens), sequence (P07550 whole entry, looked up): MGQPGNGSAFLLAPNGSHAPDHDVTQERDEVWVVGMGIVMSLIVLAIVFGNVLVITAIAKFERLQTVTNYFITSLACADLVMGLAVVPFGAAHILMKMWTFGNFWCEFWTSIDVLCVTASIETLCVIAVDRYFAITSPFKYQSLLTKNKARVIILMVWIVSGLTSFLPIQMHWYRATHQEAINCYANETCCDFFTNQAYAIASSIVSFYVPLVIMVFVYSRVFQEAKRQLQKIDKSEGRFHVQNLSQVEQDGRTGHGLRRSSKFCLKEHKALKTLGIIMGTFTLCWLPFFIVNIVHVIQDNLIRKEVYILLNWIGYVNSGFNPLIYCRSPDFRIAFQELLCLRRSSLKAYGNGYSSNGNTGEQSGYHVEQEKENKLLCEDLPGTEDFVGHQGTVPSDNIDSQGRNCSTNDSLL
D(2) dopamine receptor (Homo sapiens), sequence (P14416 whole entry, looked up): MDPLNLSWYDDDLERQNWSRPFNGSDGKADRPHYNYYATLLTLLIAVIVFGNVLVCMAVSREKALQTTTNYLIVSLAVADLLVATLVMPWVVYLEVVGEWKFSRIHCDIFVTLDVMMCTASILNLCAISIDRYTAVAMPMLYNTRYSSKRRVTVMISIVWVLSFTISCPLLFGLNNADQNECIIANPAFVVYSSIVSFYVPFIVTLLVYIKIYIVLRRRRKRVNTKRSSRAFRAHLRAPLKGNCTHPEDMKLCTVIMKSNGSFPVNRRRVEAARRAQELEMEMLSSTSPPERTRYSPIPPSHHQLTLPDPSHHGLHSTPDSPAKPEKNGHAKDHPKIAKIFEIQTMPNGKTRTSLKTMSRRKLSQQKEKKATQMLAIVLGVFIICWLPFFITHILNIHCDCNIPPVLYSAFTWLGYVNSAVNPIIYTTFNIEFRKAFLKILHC
Muscarinic acetylcholine receptor M1 (Homo sapiens), sequence (P11229 whole entry, looked up): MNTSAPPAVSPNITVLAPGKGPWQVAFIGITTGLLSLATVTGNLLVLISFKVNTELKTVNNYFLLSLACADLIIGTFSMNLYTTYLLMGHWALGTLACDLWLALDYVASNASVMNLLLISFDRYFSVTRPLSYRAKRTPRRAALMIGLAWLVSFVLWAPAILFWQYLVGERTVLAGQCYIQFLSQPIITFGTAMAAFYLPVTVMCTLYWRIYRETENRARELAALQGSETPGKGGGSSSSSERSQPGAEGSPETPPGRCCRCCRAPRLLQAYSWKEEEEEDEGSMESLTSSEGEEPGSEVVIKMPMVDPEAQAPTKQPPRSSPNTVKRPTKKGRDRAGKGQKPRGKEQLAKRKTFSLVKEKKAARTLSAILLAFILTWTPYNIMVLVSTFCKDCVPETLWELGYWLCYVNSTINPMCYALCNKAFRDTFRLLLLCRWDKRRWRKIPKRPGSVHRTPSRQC
5-hydroxytryptamine receptor 2A (Homo sapiens), sequence (P28223 whole entry, looked up): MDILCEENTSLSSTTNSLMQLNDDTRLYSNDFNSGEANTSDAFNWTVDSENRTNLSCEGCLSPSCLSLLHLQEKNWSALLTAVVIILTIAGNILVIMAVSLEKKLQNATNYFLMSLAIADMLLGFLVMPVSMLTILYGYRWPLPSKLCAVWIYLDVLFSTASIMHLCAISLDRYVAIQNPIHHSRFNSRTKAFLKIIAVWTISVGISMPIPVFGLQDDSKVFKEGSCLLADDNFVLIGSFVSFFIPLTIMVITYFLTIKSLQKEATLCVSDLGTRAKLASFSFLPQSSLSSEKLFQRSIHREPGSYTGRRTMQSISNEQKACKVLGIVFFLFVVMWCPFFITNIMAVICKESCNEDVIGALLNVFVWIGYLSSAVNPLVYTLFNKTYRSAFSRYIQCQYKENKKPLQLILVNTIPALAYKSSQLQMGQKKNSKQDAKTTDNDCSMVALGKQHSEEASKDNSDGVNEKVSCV
KiSS-1 receptor (Homo sapiens), sequence (Q969F8 whole entry, looked up): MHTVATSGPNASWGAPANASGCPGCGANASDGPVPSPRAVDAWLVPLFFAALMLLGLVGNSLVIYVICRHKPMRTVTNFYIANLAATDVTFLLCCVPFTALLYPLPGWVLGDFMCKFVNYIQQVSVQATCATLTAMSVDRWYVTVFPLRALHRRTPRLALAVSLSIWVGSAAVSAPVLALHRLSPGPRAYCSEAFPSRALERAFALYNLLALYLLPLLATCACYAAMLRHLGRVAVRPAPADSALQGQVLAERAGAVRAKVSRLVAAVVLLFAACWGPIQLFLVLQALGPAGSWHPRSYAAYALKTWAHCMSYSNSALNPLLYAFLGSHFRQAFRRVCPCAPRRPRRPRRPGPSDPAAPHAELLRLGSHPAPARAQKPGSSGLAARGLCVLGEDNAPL

Row | SMILES | Potency [1] | Potency [2] | Potency [3] | Potency [4] | Potency [5] | Potency [6] | Potency [7] | Potency [8] | Potency [9] | Potency [10] | Potency [11] | Potency [12] | Potency [13] | Potency [14] | Potency [15] | Potency [16] | Potency [17] | Potency [18] | Potency [19] | Potency [20]
1 | Cc1ncc([C@@H](CCCCCCc2ccc3c(n2)NCCC3)CC(=O)O)cn1 | inactive | inactive | inactive | inactive | inactive | inactive | inactive | inactive | inactive | 545 nM (active) | inactive | inactive | inactive | inactive | – | – | – | – | – | –
2 | Nc1cc(N)cc(C(=O)O)c1 | inactive | inactive | inactive | inactive | inactive | inactive | inactive | inactive | inactive | inactive | inactive | – | inactive | – | inactive | – | – | – | – | –
3 | CCCCCCOc1ccccc1C(N)=O | inactive | inactive | inactive | inactive | inactive | – | inactive | inactive | inactive | inactive | inactive | – | inactive | – | inactive | inactive | inactive | inactive | inactive | –
4 | O=C1NC(=O)c2cc([N+](=O)[O-])ccc21 | inactive | inactive | inactive | inactive | inactive | 55.4 µM (active) | inactive | – | – | inactive | inactive | – | inactive | inactive | inactive | inactive | inactive | inactive | – | –
5 | CC(C)(C)c1ccc(OC2CCCCC2O)cc1 (configuration not stated) | inactive | 38.6 µM (active) | inactive | 1.62 µM (active) | – | 43.6 µM (active) | inactive | – | – | inactive | – | – | inactive | inactive | inactive | inactive | inactive | inactive | inactive | –
6 | CC(C)(C)CC(C)(C)c1ccc(OCCO)cc1 | inactive | inactive | inactive | inactive | inactive | – | – | inactive | – | – | inactive | – | inactive | inactive | inactive | inactive | inactive | inactive | inactive | inactive
7 | O=CNc1ccccc1 | inactive | inactive | inactive | inactive | inactive | inactive | – | inactive | inactive | inactive | inactive | – | inactive | inactive | – | – | – | – | inactive | –
8 | COc1cccc2c1C(=O)c1c(O)c3c(c(O)c1C2=O)C[C@@](O)(C(=O)CO)C[C@@H]3O[C@H]1C[C@H](N)[C@H](O[C@@H]2CCCCO2)[C@H](C)O1 | 9.44 µM (active) | 2.66 µM (active) | inactive | 3.97 µM (active) | – | 10.7 µM (active) | inactive | inactive | inactive | – | inactive | – | – | – | inactive | inactive | inactive | inactive | – | 1.78 µM (active)
9 | CC(C)(CO)[C@@H](O)C(=O)NCCCO | inactive | inactive | inactive | inactive | – | – | – | – | inactive | inactive | inactive | inactive | inactive | inactive | inactive | – | – | – | inactive | –
10 | COCC(=O)O[C@]1(CCN(C)CCCc2nc3ccccc3[nH]2)CCc2cc(F)ccc2[C@@H]1C(C)C | 23.7 µM (active) | inactive | inactive | inactive | 5.16 µM (active) | inactive | inactive | inactive | – | – | inactive | – | inactive | inactive | – | inactive | inactive | inactive | inactive | –
11 | CCCCCCCCCCCCOCCOCCOCCOCCOCCOCCOCCOCCOCCO | 29.8 µM (active) | inactive | inactive | inactive | – | inactive | 9.18 µM (active) | inactive | – | – | inactive | inactive | – | inactive | inactive | inactive | inactive | inactive | – | inactive
12 | CCCCCCOc1cc(C)c(O)c(C)c1C | 31 µM (active) | inactive | inactive | – | 19 µM (active) | 39.4 µM (active) | inactive | – | – | – | – | – | inactive | – | – | inactive | inactive | inactive | 26 µM (active) | inactive
13 | CN1CCC(=C2c3ccccc3Sc3ccccc32)CC1 | inactive | inactive | inactive | inactive | – | inactive | – | – | inactive | inactive | – | – | inactive | 0.75 µM (active) | inactive | – | – | – | – | –
14 | CCCCCCCCCCCCCCCCCC[N+](C)(C)C | 61.3 µM (active) | inactive | inactive | – | inactive | 34.8 µM (active) | – | inactive | – | – | – | – | inactive | inactive | 16.3 µM (active) | inactive | inactive | inactive | 40.9 µM (active) | –
15 | COc1cc(/C=C/C(=O)CC(=O)/C=C/c2ccc(O)c(OC)c2)ccc1O | 48.9 µM (active) | 15.4 µM (active) | – | – | inactive | 22 µM (active) | inactive | – | – | – | inactive | – | inactive | – | 46.1 µM (active) | – | – | – | 16.3 µM (active) | –
16 | Cc1[nH]cnc1C[C@H]1CCc2c(C)c3ccccc3n2C1=O | inactive | inactive | inactive | inactive | 1.46 µM (active) | 42.6 µM (active) | 25.9 µM (active) | inactive | inactive | inactive | – | – | inactive | 53.1 µM (active) | – | inactive | inactive | inactive | inactive | inactive

Source: PubChem BioAssay (Tox21)
